HIV Env fusion: blocks HIV Env-driven cell-cell fusion; HeLa-JRFL Env/CEM21 cell fusion, luciferase; inhibition, % at 12.3 µM; 1.1% of 360,000 active;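 active = mean replicate inhibition score of at least 50 and every replicate individually at or above 50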
miR-122 sensor: inhibitors of miR-122 in Huh7 cells; AID 602342; 0.3% of 340,000 active; activation (reporter increase), % at 12.5 µM; Huh7 miR-122 Renilla luciferase sensor, 48 h; neutral wells = 0, positive control = 100;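 active = mean replicate activation score at least 90 and every replicate individually at or above 90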;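 note: higher luciferase means less miR-122 activity so hits act as miR-122 inhibitors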
C2C12 statin: protects C2C12 myotubes from simvastatin toxicity; ATP luminescence, 48 h; scaled: DMSO 0, geranylgeraniol control 100; rescue of ATP level, % at 7.49 µM; 0.78% of 330,000 active; AID 602340;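 active = mean ATP rescue above about 67%, or every replicate alone reaching that limit, limit read from the data, passing the limit was not always enough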;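 note: myotubes were challenged with 10 µM simvastatin during compound exposure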
PAX8 reporter: PAX8 transcriptional activity inhibition; RMG-I TPO-luciferase reporter, SteadyGlo, 24 h; inhibition, % at 12.6 µM; 1.2% of 360,000 active; AID 652154;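 active = mean replicate inhibition at least 60% with every replicate also reaching 60%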;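 note: luciferase light reporting Pax8 driven TPO promoter activity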
EWS-Fli inh: blocks EWS/Fli oncoprotein-driven transcription | AID 651661 | 0.67% of 350,000 active | inhibition, % at 12.6 µM | A673 NR0B1-luciferase reporter, viability-normalised;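 active = mean inhibition of at least 50% after viability correction, with every replicate also passing that limit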;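 note: firefly luciferase signal divided by Alamar Blue viability fluorescence both relative to DMSO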
GSIS activator: primary screen for activators of insulin secretion dependent on glucose, INS-1E cells, GLuc reporter luminescence; INS-1E GLuc reporter insulin secretion, 2-3 h; activation, % at 16.6 µM; 0.61% of 370,000 active; AID 743287;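 active = lowest replicate activation of at least 40%, so every replicate reaches that level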
Each line names hits and unclear results; the compound was inactive in the other large screens; ! = not active in a repeat; [ ] = another dose, or the depositor's remark. Most compounds without a hit are left out; they make up all but 3.1% or so of the library.

C[C@@H]1CN([C@@H](C)CO)C(=O)c2cc(NC(=O)CCCCCC(=O)Nc3ccccc3N)ccc2O[C@H]1CN(C)S(=O)(=O)c1ccc(F)cc1	none (no result: HIV Env fusion, miR-122 sensor, C2C12 statin)
COc1ccc(CC(=O)Oc2ccc(C)cc2Br)cc1OC	HIV Env fusion 61.3 (no result: EWS-Fli inh)
C[C@@H]1CN([C@H](C)CO)C(=O)Cc2cc(NC(=O)CCC(F)(F)F)ccc2O[C@H]1CN(C)S(=O)(=O)c1cccs1	none (no result: PAX8 reporter)
CN(/N=C/c1ccco1)C1=NS(=O)(=O)c2ccccc21	none
C[C@@H](O)C#Cc1cnc2c(c1)C(=O)N([C@@H](C)CO)C[C@H](C)[C@H](CN(C)C(=O)c1ccccc1)O2	none (no result: PAX8 reporter)
COCC(=O)N1C[C@@H](C)[C@@H](OC)CN(C)C(=O)c2ccc(NC(=O)c3ccc(F)cc3)cc2OC[C@@H]1C	none
COc1ccc(CN(C)C(=O)COc2cccc(-n3cnnn3)c2)cc1OC	GSIS activator 41
Cn1cnnc1SCC(=O)N1CCN(C(=O)c2ccco2)CC1	none (no result: miR-122 sensor, C2C12 statin)
O=C1O[C@@H](c2ccccc2)[C@@H](c2ccccc2)N2[C@@H](c3ccc(O)cc3)[C@]3(C(=O)Nc4ccc(C#CC5=CCCCC5)cc43)[C@@H](C(=O)N3CCCCCCC3)[C@H]12	none (no result: miR-122 sensor, C2C12 statin, GSIS activator)
CC(C)N1C(=O)N(c2cccc(Cl)c2)C(C)(O)CC1(C)C (configuration not stated)	GSIS activator 63.6
Cc1ccc2oc(C(=O)Nc3nnc(C)s3)c(C)c2c1	none (no result: EWS-Fli inh, GSIS activator)
Cc1ccccc1/C=C/C(=O)c1ccc([N+](=O)[O-])o1	EWS-Fli inh 71 (no result: miR-122 sensor, C2C12 statin)
O=C(c1ccccn1)N1C[C@@H]2N[C@H](C1)C2c1ccc(-c2ccccc2F)cc1 (some centres not stated)	PAX8 reporter inconclusive (no result: HIV Env fusion, miR-122 sensor, C2C12 statin)
C[C@@H]1CN([C@H](C)CO)C(=O)Cc2cc(NS(C)(=O)=O)ccc2O[C@H]1CN(C)S(=O)(=O)c1ccc(Cl)cc1	none
COc1ccc([Si](C)(C)[C@@H]2[C@@H](CCO)O[C@]3(C(=O)N(Cc4ccccc4)c4ccc(N5CCOC5=O)cc43)[C@H]2C)cc1	none (no result: miR-122 sensor, C2C12 statin, GSIS activator)
C[C@@H]1CCCCO[C@H](CN(C)C(=O)NC2CCCCC2)[C@H](C)CN([C@H](C)CO)C(=O)c2cc(NC(=O)Nc3ccc(C(F)(F)F)cc3)ccc2O1	PAX8 reporter 73 (no result: C2C12 statin)
COc1ccc(C(C(=O)NC2CCCC2)n2c(CSCCOc3ccccc3)nc3ccccc32)cc1 (configuration not stated)	HIV Env fusion 78 (no result: miR-122 sensor, C2C12 statin)
O=C(c1ccccn1)N1C[C@H]2[C@@H](c3ccccc31)[C@@H](CO)N2C(=O)C1CC1	none (no result: HIV Env fusion)
C[C@@H]1CN([C@H](C)CO)S(=O)(=O)c2ccc(C#Cc3ccccc3)cc2O[C@H]1CN(C)C(=O)C1CC1	HIV Env fusion 58[16.7 µM] (no result: PAX8 reporter)
O=C(CNC(=O)c1ccc(Cl)cc1)OCCN1C(=O)c2ccccc2C1=O	none (no result: HIV Env fusion)
S=c1[nH]nc(-c2ccccn2)n1/N=C/c1cccc2ccccc12	PAX8 reporter 122 (no result: HIV Env fusion, miR-122 sensor, C2C12 statin, GSIS activator)
COc1ccc(NC(=O)C2C3C=CC4(O3)C2C(=O)N(CCN2CCCCC2C)C4C(=O)NC2CCCC(C)C2C)cc1 (configuration not stated)	GSIS activator 92
CO[C@@H]1CN(C)C(=O)c2ccc(NC(=O)C3CCC3)cc2OC[C@@H](C)N(C(=O)NC(C)C)C[C@@H]1C	none (no result: PAX8 reporter)
O=C(N/N=C/c1sc(N2CCOCC2)nc1-c1ccccc1)c1cccc(S(=O)(=O)N2CCCC2)c1	HIV Env fusion 56, PAX8 reporter 74 (no result: miR-122 sensor, C2C12 statin, GSIS activator)
Cc1ccc(NC(=O)CSc2nc(=O)n(CCCN(C)C)c3c2CCC3)c(C)c1	none (no result: miR-122 sensor)
CCOc1cc(CNCc2ccncc2)cc(Br)c1OCc1ccccc1F	C2C12 statin 112 (no result: HIV Env fusion, PAX8 reporter, EWS-Fli inh)
O=C(NCCc1ccccc1)c1ccc2c(c1)OCCCO2	PAX8 reporter 110, EWS-Fli inh 89
CCC(=O)N1CC2(CCN(C(=O)c3cccnc3)CC2)c2c([nH]c3cc(OC)ccc23)[C@@H]1CO	none (no result: HIV Env fusion, miR-122 sensor, C2C12 statin, PAX8 reporter)
CC1(C)CC(N2CCCCC2)=CC(=[N+]2CCCCC2)C1	PAX8 reporter 75
C[C@@H]1CCCCO[C@H](CN(C)S(=O)(=O)c2cn(C)cn2)[C@@H](C)CN([C@H](C)CO)C(=O)c2cc(NC(=O)Nc3ccccc3)ccc2O1	none (no result: C2C12 statin)
COc1ccc(C#Cc2cnc3c(c2)C(=O)N([C@H](C)CO)C[C@H](C)[C@@H](CN(C)C(=O)Nc2cccc(OC)c2)O3)cc1	C2C12 statin 112.0!
CCOC(=O)c1[nH]c2c(c1C)C(=O)CC(c1ccc(F)cc1)C2 (configuration not stated)	EWS-Fli inh 63.2
CC1C/C(=C/c2cccs2)C(=O)/C(=C/c2cccs2)C1 (configuration not stated)	PAX8 reporter 71.6 (no result: HIV Env fusion, miR-122 sensor, C2C12 statin)
COc1ccc(OC)c(NC(=O)C2(C)CCN2Cc2cccc(OC)c2F)c1 (configuration not stated)	none
CC(=O)n1cc(N(C(=O)CCl)c2ccc(C)cc2)c2ccccc21	PAX8 reporter 104 (no result: C2C12 statin, GSIS activator)
Cc1ccc(-c2cnc3c(c2)C(=O)N([C@@H](C)CO)C[C@H](C)[C@H](CN(C)CC2CCOCC2)O3)cc1	none (no result: PAX8 reporter)
O=C(Nc1ccc(Cl)c(C(F)(F)F)c1)c1ccncc1	none
COCCCN=C1NN=C(c2cc(C)n(-c3ccccc3F)c2C)CS1	EWS-Fli inh 58 (no result: miR-122 sensor, C2C12 statin)
COc1cc(S(=O)(=O)Nc2ccccc2N2CCCCC2)ccc1NC(C)=O	miR-122 sensor 111 (no result: HIV Env fusion)
COc1ccccc1-c1ccc2c(c1)O[C@H](CN(C)S(=O)(=O)c1ccc(C)cc1)[C@H](C)CN([C@@H](C)CO)S2(=O)=O	HIV Env fusion 42.6[16.7 µM]
O=C(NNC(=O)c1cccc2ccccc12)c1cccc(F)c1	PAX8 reporter 87 (no result: HIV Env fusion, miR-122 sensor, GSIS activator)
Cc1ccc(CC(=O)N2CCN(c3cccc(C(F)(F)F)c3)CC2)cc1	none (no result: HIV Env fusion, PAX8 reporter, EWS-Fli inh, GSIS activator)
CC1(C(=O)NS(=O)(=O)c2ccc(Cl)s2)CCN1C(=O)C1(c2ccc(Cl)cc2)CC1 (configuration not stated)	none (no result: GSIS activator)
COc1ccc(S(=O)(=O)N2CC[C@@H]3[C@@H](CO)Nc4ccc(C5=CCCCC5)cc4[C@@H]32)cc1	none (no result: HIV Env fusion, miR-122 sensor, C2C12 statin, PAX8 reporter, EWS-Fli inh)
C[C@@H]1CCCCO[C@@H](CN(C)Cc2ccc(C(=O)Nc3ccccc3N)cc2)[C@@H](C)CN([C@H](C)CO)C(=O)c2cc(NS(=O)(=O)c3ccccc3)ccc2O1	none (no result: HIV Env fusion, miR-122 sensor, C2C12 statin)
COc1ccc(S(=O)(=O)N2CCCCC2)cc1NC(=O)Cc1sc(C)nc1-c1ccc(F)cc1	HIV Env fusion 80
COc1cc2c(cc1OC)C(c1ccc(-c3ccc(Cl)cc3Cl)o1)=NCC2	HIV Env fusion 97.6 (no result: C2C12 statin, PAX8 reporter, EWS-Fli inh, GSIS activator)
CN1CCN(c2ccc(CNC(=O)C3(C)Cc4c(-c5ccccc5)ccnc4O3)cc2)CC1 (configuration not stated)	GSIS activator 45
COc1ccccc1S(=O)(=O)N[C@@H]1CC[C@@H](CCNC(=O)C2CC2)O[C@H]1CO	none (no result: miR-122 sensor)
CCCOc1ccc(C(=O)NNC(=S)NC(=O)CC)cc1	HIV Env fusion 60 (no result: PAX8 reporter, EWS-Fli inh, GSIS activator)
Cc1cc(NC(=O)c2ccc(Cl)c(S(=O)(=O)N3CCOCC3)c2)no1	C2C12 statin 128

Source: PubChem BioAssay
